We go through 34 compounds from PubChem BioAssay (NCI).

Molecules are shown by their SMILES. About 83,000 compounds went through this panel and 20% of them were active in at least one assay; those are over-represented in the sample as a whole.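 Note: values are percent growth. 100 is the growth of untreated cells, values between 100 and 0 indicate rising inhibition; between -100 and 0 indicates cell death.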 A number with no mark means an inactive call. Activity calls are given as the source filed them. How the source made its calls: active means growth percent below 10; inactive means the rest.

The test system of one assay is K-562 leukemia. Kind of assay: NCI-60 one-dose screen, 48 h (100 = growth as untreated, 0 = no growth, -100 = all killed). Particulars: 10 µM unless noted.
On to `Nc1c(F)cc(-c2nc3cc(F)ccc3[se]2)cc1Br`, for which the growth is 98.5%.
Still for that read-out and setting: the same measure for `O=[N+]([O-])CC(c1ccccc1Cl)c1c(-c2ccccc2)[nH]c2ccccc12` (centres undefined): 12.4%; for `CC(CO)NC1CCCCC1` (centres undefined): 104%; for `OCCNC(Cc1ccccc1)c1ccc2c(c1)OCO2` (centres undefined): 84.1%.
The same measure, in the same setting: the result for `Clc1cccc(N2COOC3(OOC2)C2CC4CC(C2)CC3C4)c1` reads 66.2%.

The next assay has as its system MALME-3M melanoma. The assay is described as above. Particulars: 10 µM unless noted.
In the case of `CCCC[C@H](NC(=O)[C@H]1CCCCN1C)C(=O)N(C)[C@H](C[C@@H](OC(C)=O)c1nc(C(=O)N[C@@H](Cc2ccccc2)C[C@H](C)C(=O)OCC)cs1)C(C)C`, the growth was 37.4%.
For the compound `O=C([O][Hg][CH2]C1OCCOC1[CH2][Hg][O]C(=O)c1ccccc1)c1ccccc1` (centres undefined), the growth is -98.3% (active).
In the case of `Cn1cc(-c2csc(-c3cn(CCN4CCOCC4)c4ccccc34)n2)c2cccnc21`, the growth was 81.4%.
The same measure, in the same setting: the result for `O=C(O)c1c(Cl)n(Cc2ccc(O)cc2)c2ccc(O)cc12` reads 106%; that for `CCCCCCCCCCCCCCCCCCOc1ccccc1COP(=O)(O)OOCC[N+](C)(C)C`, -12.3% (active).
As to `CC(C)(C)N1CC1C#N` (centres undefined), the growth is 103%.
Turning to `COC(=O)[C@@H](C)C[C@H](Cc1ccc2ccccc2c1)NC(=O)c1csc([C@@H](C[C@H](C(C)C)N(C)C(=O)[C@@H](NC(=O)[C@H]2CCCCN2C)C(C)C)OC(C)=O)n1`, the growth was 63.1%.
On the same count and under the same terms, the same measure for `CCCCC1(CCC)C(=O)NC(=S)NC1=O`: 119%; for `Nc1ccc(Cl)cc1`: 104%; for `COc1ccc([As]=[As]c2ccc(OC)c(NCS(=O)(=O)O)c2)cc1NCS(=O)(=O)O` (centres undefined): -44.6% (active).
Same read-out and setting: the same measure for `CC1(C)C(C(=O)c2cn(CCCCF)c3ccccc23)C1(C)C`: 92.9%.
Still for that read-out and setting: the same measure for `O=[N+]([O-])c1ccc([Se]C2CCCCC2Cl)c([N+](=O)[O-])c1` (centres undefined): 69.8%; for `COP(=O)(OC)C(O)c1ccc(Cl)cc1` (centres undefined): 101%.
As for `Cc1cnc(/C=C/C(=O)O)cc1-c1cc2c(cc1C)C(C)(C)CCC2(C)C`, the growth is 8.87% (active).
Same read-out and setting: the same measure for `COC(=O)[C@H](C[C@H](Cc1ccccc1)NC(=O)c1csc([C@@H](C[C@H](C(C)C)N(C)C(=O)[C@@H](NC(=O)[C@H]2CCCCN2C)C(C)C)OC(C)=O)n1)NC(=O)OCc1ccccc1`: -53.7% [8.5 µM] (active); for `Cc1ccc2c(C(C[N+](=O)[O-])c3cccs3)c(-c3ccccc3)[nH]c2c1` (centres undefined): 50.9%.
The same measure, in the same setting: the same measure for `CCOC(=O)[C@@H](C)C[C@H](Cc1ccccc1)NC(=O)c1csc([C@@H](C[C@H](C(C)C)N(C)C(=O)[C@@H](NC(=O)[C@H]2CCCCN2C)C(C)(C)C)OC(C)=O)n1`: 62.4%; for `NC(=O)C(Br)c1ccccc1` (centres undefined): 74.9%.
In the case of `CC(=O)O[C@H](C[C@H](C(C)C)N(C)C(=O)[C@@H](NC(=O)[C@H]1CCCCN1C)C(C)C)c1nc(C(=O)N[C@@H](Cc2ccccc2)C[C@H](C)C(=O)O)c(CCOCc2ccccc2)s1`, the growth was 23.3%.
For the compound `O=NN1CCCc2cccc(O)c21`, the growth is 38.3%.
Still for that read-out and setting: the result for `C#C[C@]1(OC(=O)CCCCCC)CC[C@H]2[C@@H]3CCC4=CC(=O)CC[C@@H]4[C@H]3CC[C@@]21C` reads 77.1%; that for `CC(=O)OC1C(OC/C2=C/C3[C@@H](C(C)C)CC=C(C)[C@@H]3CC(OC(=O)/C=C/c3cn(C)cn3)[C@]3(C)C=C[C@@]2(O)O3)OCC(O)C1O` (some centres undefined), 48.4%; that for `COC1CC2c3ccccc3C1C(C)=[N+]2C` (centres undefined), 88.7%.
As for `NC(=O)CNc1ccc([As]=[As]c2ccc(NCC(N)=O)cc2)cc1` (centres undefined), the growth is 47.2%.
The same measure, in the same setting: the result for `CCCCCN(CCCCC)CC(O)c1cc(Cl)ccc1OC` (centres undefined) reads 66.9%; that for `ClC1=C(Cl)C(Cl)(C2(Cl)C(Cl)=C(Cl)C(Cl)=C2Cl)C(Cl)=C1Cl`, -67.5% (active).
On the same count and under the same terms, the result for `CCOC(=O)[C@@H](C)C[C@H](Cc1ccccc1)NC(=O)c1nc([C@@H](C[C@H](C(C)C)N(C)C(=O)[C@@H](NC(=O)[C@H]2CCCCN2C)C(C)C)OC(C)=O)sc1CCOCc1ccccc1` reads -77.4% (active).
On the same count and under the same terms, the result for `COC(=O)N[C@H]1CCc2c(Br)c(OC)c(OC)c(OC)c2-c2ccc(SC)c(=O)cc21` reads 28.6%; that for `O=C(CC1(O)C(=O)Nc2ccc(Br)cc21)c1ccc(C(=O)NCC2CCC3(CC2)OOC2(CCCCC2)OO3)cc1` (centres undefined), -7.48% (active).
